TMEM16A inh = TMEM16A chloride channel inhibitors, primary screen, cell-based, HTS; normalized B-score (activity score, 25-100; higher = stronger inhibition) at 10 µM; Anoctamin-1 (Mus musculus), Q8BHY3; 310,000 compounds, 1.2% hits; HEK293 TMEM16A/YFP iodide influx fluorescence, ionomycin;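 active = ratio plate-corrected score three or more library SD toward inhibition, starting fluorescence score within five deviations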;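 also: score derived from kinetic fluorescence span divided by baseline fluorescence per well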
TLR4 MyD88 comp = inhibitors of TLR4-MyD88 association in cells, primary screen, cell-based, HeLa CL3-4, BLA complementation, FRET ratio; HeLa CL3-4 TLR4/MyD88 BLA complementation; inhibition, % at 8.4 µM; 200,000 compounds, 0.18% hits; in the data active = inhibition above about 25%
NOD2 RIPK2 PPI = NOD2-RIPK2 binding disruptors in cells, primary screen, fluorescence, CHO cells, BLA complementation; CCF4 ratio; 360,000 compounds, 0.38% hits; Receptor-interacting serine/threonine-protein kinase 2 (Homo sapiens), O43353; inhibition, % at 4.98 µM; in the data active = inhibition above about 21%
Target sequence (O43353 whole entry, looked up): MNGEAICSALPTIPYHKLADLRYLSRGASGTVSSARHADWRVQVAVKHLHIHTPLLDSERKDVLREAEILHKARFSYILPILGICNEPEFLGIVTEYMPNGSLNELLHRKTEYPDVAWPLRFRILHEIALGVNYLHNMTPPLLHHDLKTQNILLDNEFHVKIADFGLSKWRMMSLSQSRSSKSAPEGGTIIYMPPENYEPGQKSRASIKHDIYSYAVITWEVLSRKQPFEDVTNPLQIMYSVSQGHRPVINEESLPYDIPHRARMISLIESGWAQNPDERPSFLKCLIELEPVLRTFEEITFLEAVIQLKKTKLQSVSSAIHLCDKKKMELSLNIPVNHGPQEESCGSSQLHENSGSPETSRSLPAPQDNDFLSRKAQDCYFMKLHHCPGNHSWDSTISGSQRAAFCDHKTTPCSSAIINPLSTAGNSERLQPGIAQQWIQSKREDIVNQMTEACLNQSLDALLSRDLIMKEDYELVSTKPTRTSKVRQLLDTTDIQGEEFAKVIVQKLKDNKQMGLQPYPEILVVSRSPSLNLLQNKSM
TLR9-MyD88 block = inhibitors of TLR9-MyD88 association in cells, primary screen, cell-based, CHO, BLA complementation, fluorescence; Toll-like receptor 9 (Homo sapiens) + Myeloid differentiation primary response protein …; CCF4 FRET ratio; inhibition, % at 4.98 µM; 340,000 compounds, 0.21% hits;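 active = inhibition above the mean over all tested compounds plus 3 SD, cut at about 21% in these data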
HTR2A ag = mouse Htr2a agonists via beta-arrestin recruitment, primary screen, cell-based, luminescence; 360,000 compounds, 0.66% hits; CHO-K1 mHTR2A beta-arrestin complementation; percent of 30 µM serotonin response; activation, % at 7.6 µM; 5-hydroxytryptamine receptor 2A (Mus musculus), P35363;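 active = activation above a run cutoff, the mean activation of all tested compounds plus 3 SD, cut at about 14% in these data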
TMEM16A act = TMEM16A chloride channel activators or potentiators, primary screen, cell-based, HTS; HEK293 TMEM16A/YFP-H148Q/I152L, iodide quench fluorescence; active compounds read low; AID 623877, 2012; Anoctamin-1 (Mus musculus), Q8BHY3; B-score at 10 µM; 340,000 compounds, 0.3% hits;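 active = fluorescence-ratio B-score plate-corrected deviation score at least 3 library SD below zero, with starting fluorescence score within 5 deviations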;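 also: channel opened by trigger with iodide after compound preincubation; score built on the fluorescence ratio of max minus min over baseline; more negative score means more quench and so TMEM16A activation or potentiation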
OPRM1 ag = OPRM1 agonists via beta-arrestin recruitment, confirmation, counter-screen for mouse HTR2A agonist project, cell-based, luminescence, single concentration | shares compounds with HTR2A ag | U2OS OPRM1 beta-arrestin PathHunter; DMSO 0%, DAMGO 9.3 µM 100% | activation, % at 9.3 µM | 2,300 compounds, 5.3% hits | AID 624380, 2012;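 active = mean activation above the mean of DMSO-only wells plus 3 SD, cut at about 0.5% in these data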
HTR2A ag conf = mouse HTR2A agonists, beta-arrestin recruitment, confirmation, cell-based, luminescence, CHO-K1 PathHunter, triplicate; shares compounds with HTR2A ag; DMSO 0%, 30 µM serotonin 100%; activation, % at 7.6 µM; 2,300 compounds, 19% hits; AID 624381, 2012;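 active = mean activation across triplicates above the hit threshold derived in the original primary screen, cut at about 15% in these data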
A number is an active result; i = inactive; nt = no result shown. An excerpt weighted towards active compounds, which were near 2.4% of everything screened.

SMILES	TMEM16A inh	TLR4 MyD88 comp	NOD2 RIPK2 PPI	TLR9-MyD88 block	HTR2A ag	TMEM16A act	OPRM1 ag	HTR2A ag conf
CC(=O)C(Sc1nc(N2CCOCC2)nc(N2CCOCC2)n1)C(=O)Nc1ccccc1 (configuration not stated)	i	i	i	i	i	i	nt	nt
COc1cc(OC)cc(C(=O)Oc2ccc(/C=N/Nc3nc4ccccc4s3)cc2OC)c1	i	i	i	i	22	i	i	i
CC(/C=N/n1c(-c2ccccc2)n[nH]c1=S)=C\c1ccco1	i	i	i	i	21.6	i	i	i
Cc1nn(-c2ccccc2)c(N2CCCC2)c1/C=N/NC(=O)c1cc(-c2ccccn2)nc2ccccc12	i	i	i	i	15	i	i	i
CC1(C(=O)NS(=O)(=O)c2ccc(Cl)cc2)CCN1C(=O)c1ccco1 (configuration not stated)	nt	nt	i	nt	i	nt	nt	nt
C[C@H](O)[C@@H]1CN2CCc3c([nH]c4ccccc34)[C@@H]2C[C@@H]1N(C)C(=O)Nc1ccc(Br)cc1	nt	nt	i	nt	16	nt	nt	27
O=Cc1cccc(OC(=O)c2ccc(Cl)cc2Cl)c1	i	i	nt	nt	nt	nt	nt	nt
COc1ccc(S(=O)(=O)NC(C)C(=O)NCc2cccnc2)cc1C (configuration not stated)	i	nt	i	i	15	i	i	i
CCCCn1nc2cc(C(=O)NCc3ccc(OC)cc3)ccc2c1OCC	i	i	i	i	i	i	nt	nt
CCOc1ccc(C2CC(=O)NC(SC)=C2C#N)cc1 (configuration not stated)	i	i	i	i	i	i	nt	nt
CCOC(=O)C1(C)CCCCCN1C(=O)c1ccc(SC(F)(F)F)cc1 (configuration not stated)	nt	nt	i	nt	i	nt	nt	nt
CCCS(=O)(=O)NC(=O)C1(C)CCN(C(=O)c2cc(F)cc(F)c2)C1 (configuration not stated)	nt	nt	i	nt	15	nt	i	i
CCOC(=O)C1CCN(C(=O)COC(=O)c2cc([N+](=O)[O-])ccc2N2CCOCC2)CC1	i	nt	i	i	i	i	nt	nt
N#CCC(=O)Nc1ccc(C(=O)OCC(=O)c2ccc3c(c2)NC(=O)CO3)cc1	nt	nt	i	i	25	i	i	i
O=C(NC(=S)Nc1ccccn1)c1cccc([N+](=O)[O-])c1	i	nt	i	i	27	i	i	i
Nc1ccc(-c2cc(-c3cccc(N)c3)nc(-c3ccccc3)n2)cc1	i	i	i	i	15	i	i	i
O=C(NCCc1ccc(O)c(O)c1)C1COc2ccccc2O1 (configuration not stated)	i	nt	i	i	14	i	i	23
COCCn1c(SCC(=O)NCc2ccccc2)nnc1-c1ccco1	i	i	i	i	i	i	nt	nt
S=c1[nH]nc(-c2cc(-c3ccccc3)n[nH]2)n1/N=C/c1ccccc1	i	nt	i	i	i	i	nt	nt
COc1ccc(Nc2nc(N3CCCC3)c3ccccc3n2)cc1	i	i	i	i	i	i	nt	nt
COc1cccc(C(=O)NCC(=O)OCC(=O)Nc2cc(OC)c([N+](=O)[O-])cc2C)c1	i	i	i	i	17	i	i	i
Cc1ccc([N+](=O)[O-])cc1N=Nc1c(C)[nH]n(C(N)=S)c1=O	i	nt	i	i	i	i	nt	nt
Cc1cccc(C(=O)N2CCCC(N3CCN(c4ccc(F)cc4)CC3)C2)n1 (configuration not stated)	i	nt	i	i	i	i	nt	nt
CC(Cc1c[nH]c2ccccc12)NC(=O)OCCCl (configuration not stated)	i	i	i	i	20	i	i	i
CCc1ccc(OC(C)C(=O)N(Cc2ccccc2)C2CCS(=O)(=O)C2)cc1 (configuration not stated)	i	nt	i	i	i	i	nt	nt

Assay outcomes (PubChem BioAssay)
